Structures are written as SMILES. “And” between values parts separate entries of the source, which are not always exact repeats. Identical values can stand only once. Inconclusive results are not listed. Entries that show only a call come without a potency. The source made the active and inactive calls. The call rests on the fitted dose curve; in most records, active means well fitted cell-killing curve with a large enough effect in the repeat runs; inconclusive means weak or mixed curves, or effect the other way; inactive means flat fitted curve, though single readings scatter. Starred links: 1 amine or outer side, 2 acyl side, 3 side chain; linkers in the order of their positions; H or OH if unused. Positions of bridges follow the written chain, without caps; N, C: chain ends. Non-standard residues stand in square brackets, D forms with d. Residues, ends and D or L forms follow the SMILES beside them. Chains are numbered I, II in the order given. Actinocin(9to1) = Cc1c2oc3c(C)ccc(C(=O)[*:1])c3nc-2c(C(=O)[*:2])c(N)c1=O; NMeV = CN[C@H](C(=O)O)C(C)C; Sar = CNCC(=O)O
Potency means the concentration at half of the fitted maximal effect.

This assay can be described thus: qHTS RealTime-Glo MT Cell Viability Assay in HEK293 cells - 24 hour (AID 1224886). Further: nearly all actives have a fitted effect of over 50% in size. Conditions: RealTime-Glo luminescence; series mostly up to 76.8 µM. In outline: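 HEK293 cells were seeded at 600 cells/well together with NanoLuc luciferase and cell-permeant prosubstrate, preincubated 5 h at 37 C/5% CO2, then given compound in DMSO by pintool. Luminescence from viable-cell prosubstrate reduction was read repeatedly over 40 h.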
(In general: In qHTS, concentration-response curves come from the screen itself.)
With `CC(C)(C)NCC(O)c1cc(O)cc(O)c1` (stereo unspecified), the Potency result is “inactive”.

As to `Cc1c2oc3c(C)ccc(C(=O)N[C@@H]4C(=O)N[C@H](C(C)C)C(=O)N5CCC[C@H]5C(=O)N(C)CC(=O)N(C)[C@@H](C(C)C)C(=O)O[C@@H]4C)c3nc-2c(C(=O)N[C@@H]2C(=O)N[C@H](C(C)C)C(=O)N3CCC[C@H]3C(=O)N(C)CC(=O)N(C)[C@@H](C(C)C)C(=O)O[C@@H]2C)c(N)c1=O` (I: T[dV]P[Sar][NMeV] / II: T[dV]P[Sar][NMeV]; ester I:1-I:C, II:1-II:C; linker I:N-II:N via Actinocin(9to1)), the Potency was 16.9 nM (active) and 23.9 nM (active).

On to `C#CC(C)(CC)OC(=O)c1ccccc1C(=O)O` (stereo unspecified), for which the Potency entry was “inactive”.

As to `CC(C)(C)NCC(O)COc1ccccc1OCC1CCCO1` (stereo unspecified), the Potency result is “inactive”.

In the case of `COc1ccc(Cc2cnc(N)nc2N)cc1OC`, the Potency entry was “inactive”.

Regarding `C=CS(=O)(=O)O`, the Potency result was “inactive”.

With `CC(=O)C1=C(C)[C@@H]2C[C@@]3(C1)[C@H](C)CC[C@H]3C2(C)C`, the Potency entry is “inactive”.

For the compound `O=S(=O)(O)c1ccc2nc(-c3ccccc3)[nH]c2c1`, the Potency result was “inactive”.

As to `Cc1scc2c1N(C(=O)CN1CCN(C)CC1)c1ccccc1NC2=O`, the Potency result is “inactive”.

Regarding `COC(c1ccccc1)(c1ccccc1)[C@H](Oc1nc(C)cc(C)n1)C(=O)O`, the Potency result is “inactive”.

On to `OCCN1CCNCC1`, for which the Potency is 7.9 µM (active).

Turning to `C1COC(NC(C2CC2)C2CC2)=N1`, the Potency result is “inactive”.

As for `Cc1cc(OCCOCC[N+](C)(C)Cc2ccccc2)ccc1C(C)(C)CC(C)(C)C`, the Potency is 12.2 µM (active) and 8.49 µM (active).

`CC(=O)CC(=O)Nc1ccc2[nH]c(=O)[nH]c2c1`: the Potency entry was “inactive”.

Regarding `CCN(CC)C(=O)Nc1ccc(OCC(O)CNC(C)(C)C)c(C(C)=O)c1` (stereo unspecified), the Potency result was “inactive”.

With `CN1C(=O)c2ccc([N+](=O)[O-])cc2C1=O`, the Potency result is “inactive”.

Turning to `CC(C)(C)c1ccccc1`, the Potency entry is “inactive”.

Take `Nc1nc2ccccc2[nH]1`: the Potency entry is “inactive”.

`c1ccc2c(c1)CCCC2C1=NCCN1` (stereo unspecified): the Potency entry was “inactive”.

For `O=C(Cl)c1cccc(C(=O)Cl)c1`, the Potency result was “inactive”.

For `CCc1cc(C(C)(C)C)c(O)c(C(C)(C)C)c1`, the Potency entry is “inactive”.

With `CC[C@@H](N)CO`, the Potency result is “inactive”.

Consider `Cc1ccc(-c2cc(C(F)(F)F)nn2-c2ccc(S(N)(=O)=O)cc2)cc1`, for which the Potency is 38.7 µM (active) and 30.9 µM (active).

As to `CCCCCCCCCCCCCC[P+](CCCC)(CCCC)CCCC`, the Potency is 387 nM (active) and 616 nM (active).

Consider `CCC(CO)(CO)COCC(CC)(CO)CO`, for which the Potency entry was “inactive”.

In the case of `Nc1cc(S(=O)(=O)O)cc2cc(S(=O)(=O)O)cc(O)c12`, the Potency entry was “inactive”.

Regarding `O=C(O)Cn1cnnn1`, the Potency result is “inactive”.

With `Oc1ccc(Cl)cc1Cc1cc(Cl)ccc1O`, the Potency is 22.3 µM (active) and 43.6 µM (active).

For `c1cnc2cc3c(cc2n1)C1CNCC3C1`, the Potency entry was “inactive”.

As for `C=C(C)C(=O)O`, the Potency result is “inactive”.

Take `CCN(CC)CCOc1ccc(/C(=C(\Cl)c2ccccc2)c2ccccc2)cc1`: the Potency is 12.6 µM (active) and 21.3 µM (active).

For the compound `NCCCCCC(=O)O`, the Potency result was “inactive”.

On to `CC(C)CCOC(=O)c1ccc(N(C)C)cc1`, for which the Potency result is “inactive”.

Consider `CCN(CC)c1ccc2c(C)cc(=O)oc2c1`, for which the Potency is 34.9 µM (active).

Turning to `CCCNC(C)C(=O)Nc1ccccc1C` (stereo unspecified), the Potency entry is “inactive”.

Regarding `CCOC(=O)C(C)C(C)=O` (stereo unspecified), the Potency entry is “inactive”.
